ERa coact pot: enhancers of ERα–SRC-1 coactivator binding, primary screen, biochemical, TR-FRET, ERα LBD, low estradiol; Estrogen receptor (Homo sapiens), P03372; TR-FRET ERalpha-LBD/SRC-Cy5 coactivator binding, 2 h; 100 = basal binding, no effect; coactivator binding (% of control), % at 25.6 µM; 86,000 compounds, 1.3% hits; in the data active = activity above about 200%;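 also: binding measured in presence of low estradiol as agonist stimulus; 0% = peptide alone without receptor and 100% = receptor with peptide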
ERa SRC1 inh: ERα–SRC-1 coactivator interaction inhibitors, primary screen, biochemical, TR-FRET, ERα LBD, estradiol-bound. 86,000 compounds, 1.7% hits. Estrogen receptor (Homo sapiens), P03372. AID 629, 2007. inhibition, % at 25.6 µM. TR-FRET ER-alpha LBD / SRC-1 peptide; in the data active = inhibition above about 50%;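 also: 0% = receptor plus peptide control and 100% = peptide only without receptor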
ERb coact inh: inhibitors of ERβ-SRC1 coactivator interaction, primary screen, biochemical, TR-FRET, ERβ LBD, SRC-1 peptide; TR-FRET ER-beta LBD / SRC1-Cy5 peptide binding; receptor agonist-loaded with 1 µM estradiol; AID 633, 2007; inhibition, % at 25.6 µM; 86,000 compounds, 1.3% hits; Estrogen receptor beta (Homo sapiens), Q92731;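 active = compounds whose percent inhibition of the receptor-coactivator binding signal exceeds about 50% in the single-dose screen, limit read from the data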;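 also: 0% = receptor plus peptide wells without compound and 100% = peptide-only wells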
EphB4 ephrin blk: EphB4-ephrin-B2 interaction antagonists, primary screen, biochemical, TNYL-RAW peptide probe, fluorescence polarization | inhibition, % at 7 µM | AID 720, 2007 | 97,000 compounds, 0.15% hits | EphB4 LBD / TNYL-RAW-Alexa532 peptide;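 active = inhibition above the screen-wide mean inhibition plus 3 SD, cut at about 15% in these data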;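 also: 0% = DMSO wells and 100% = excess unlabeled TNYL-RAW peptide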
Target sequence (P54760 whole entry, looked up, the tested form may be a part): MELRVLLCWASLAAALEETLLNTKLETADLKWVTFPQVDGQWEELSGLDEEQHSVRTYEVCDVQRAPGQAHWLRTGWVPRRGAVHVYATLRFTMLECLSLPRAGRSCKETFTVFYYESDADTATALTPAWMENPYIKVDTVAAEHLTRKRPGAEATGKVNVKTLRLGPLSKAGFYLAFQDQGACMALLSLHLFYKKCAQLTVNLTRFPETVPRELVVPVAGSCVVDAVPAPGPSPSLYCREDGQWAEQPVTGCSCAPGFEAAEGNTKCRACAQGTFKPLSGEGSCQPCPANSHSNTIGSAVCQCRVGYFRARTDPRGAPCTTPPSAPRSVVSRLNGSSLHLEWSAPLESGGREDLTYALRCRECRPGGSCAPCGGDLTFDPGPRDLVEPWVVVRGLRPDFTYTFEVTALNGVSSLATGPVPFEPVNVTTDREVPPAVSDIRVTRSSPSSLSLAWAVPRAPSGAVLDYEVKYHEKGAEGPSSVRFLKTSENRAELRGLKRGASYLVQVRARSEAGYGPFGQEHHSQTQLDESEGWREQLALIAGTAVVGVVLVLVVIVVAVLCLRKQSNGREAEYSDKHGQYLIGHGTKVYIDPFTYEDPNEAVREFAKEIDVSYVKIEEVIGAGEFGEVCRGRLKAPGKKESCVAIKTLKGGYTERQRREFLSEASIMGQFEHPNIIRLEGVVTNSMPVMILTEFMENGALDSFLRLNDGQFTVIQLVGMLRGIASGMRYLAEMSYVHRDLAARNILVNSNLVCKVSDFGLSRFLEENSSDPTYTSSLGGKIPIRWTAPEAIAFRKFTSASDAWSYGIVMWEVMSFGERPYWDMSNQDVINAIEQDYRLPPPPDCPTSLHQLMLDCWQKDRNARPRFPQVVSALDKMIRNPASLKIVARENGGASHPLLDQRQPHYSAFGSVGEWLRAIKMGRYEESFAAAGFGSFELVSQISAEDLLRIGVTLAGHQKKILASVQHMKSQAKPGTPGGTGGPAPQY
Starred values were filed as active, the others as inactive; / = no result given; [ ] = remark or other dose. Compounds with a hit are over-represented: about 2.8% of the library has one in this group of screens.

SMILES | ERa coact pot | ERa SRC1 inh | ERb coact inh | EphB4 ephrin blk
N=c1oc2c3c4c(cc2cc1C(=O)Nc1ccccc1)CCCN4CCC3 | / | / | / | 3
COc1ccc(CCC(=O)NCc2ccco2)cc1 | 212*[fluorescence artefact?] | 58*[fluorescence artefact?] | 49 | 1
CC(C)(C)C(=O)/C(=C\c1ccc([N+](=O)[O-])cc1)n1cncn1 | 89 | -8 | -1 | -3
CC1Cc2ccccc2N1C(=O)CSc1nnc(-c2ccc(S(=O)(=O)N3CCCC3)cc2)o1 (stereo not given) | 374* | 7 | 13 | 7
CCCCC1C(=O)N(c2ccccc2)N(c2ccccc2)C1=O | 16 | 92* | 83*[fluorescence artefact?] | /
O=C(COc1ccc2ccccc2c1)Nc1ccc(S(=O)(=O)N2CCCCCC2)cc1 | 116 | -12 | -10 | 0
Cc1oc2c(O)c(O)ccc2c(=O)c1-c1cnn(-c2ccccc2)c1 | / | / | / | -1
COc1ccc(-n2c(=S)[nH]c3cc(C(=O)NCc4ccco4)ccc3c2=O)cc1OC | 103 | -5 | -2 | 3
Cc1ccc(C(=O)Nc2nc(-c3cccnc3)cs2)o1 | 59 | 48 | 51* | -2
O=C1NN(c2ccc(Cl)c(Cl)c2)C(=O)/C1=C/c1cccc(OC(=O)c2cccs2)c1 | 66 | 51* | 28 | 11
O=C(CSc1nn(-c2ccc(F)cc2)c(=S)s1)NC(=O)NCc1ccco1 | 72 | 67*[fluorescence artefact?] | 47 | 6
COc1ccccc1-c1nnc(NC(=O)C(C)SC2=NCCS2)s1 (stereo not given) | 157 | 3 | 1 | 7
Clc1ccc2oc(-c3ccccc3)nc2c1 | 102 | -1 | 57*[fluorescence artefact?] | 0
COc1ccccc1-c1noc(-c2cc(OC)c(OC)c(OC)c2)n1 | 98 | -15 | -6 | 0
COc1cc(NS(=O)(=O)c2ccc(C)cc2)c2ncccc2c1 | 100 | -7 | 2 | /
COc1cc2c(C#N)c(N3CCCCC3)nc(N)c2c(N)n1 | 103 | 14 | 5 | -14
CC1CCN(C(=S)c2cn(Cc3ccc(F)cc3)c3ccccc23)CC1 | / | / | / | 6
CCOC(=O)C1CCCN(CC(=O)/C=C2/N(C)c3ccccc3C2(C)C)C1 (stereo not given) | 103 | -1 | 1 | 0
Cc1cc(C)c(S(=O)(=O)NCCn2c(C)cc3ccccc32)c(C)c1 | 146 | 0 | 1 | -6
COc1ccc(-c2nc(-c3ccc(Br)cc3)no2)c(OC)c1 | 206*[fluorescence artefact?] | 13 | 9 | 1
O=C(CCc1ccc(S(=O)(=O)N2CCOCC2)cc1)NCCCN1CCCC1=O | 94 | 22 | 58*[fluorescence artefact?] | -4
O=C(CCc1ccc(Oc2cc([N+](=O)[O-])cc([N+](=O)[O-])c2)cc1)N1CCCCC1 | / | / | / | 1
Nc1nc(Nc2ccccc2Br)nc(C(F)(F)F)n1 | 106 | -5 | -6 | /
Cc1ccc(-c2nc3s/c(=C\c4ccco4)c(=O)n3n2)cc1 | 23 | 96*[fluorescence artefact?] | 58* | -1
Cc1nn(CC(=O)NC(C)c2ccccc2)c(=O)c2ccccc12 (stereo not given) | 125 | -5 | -14 | /
SMILES | ERa coact pot | ERa SRC1 inh | ERb coact inh | EphB4 ephrin blk
Cc1[nH]nc2c1C(c1ccccn1)N(c1ccc(Br)cc1)C2=O (stereo not given) | 103 | 77*[fluorescence artefact?] | -3 | -11
O=C(CSc1ccc(Cl)cc1)Nc1ccc(N2CCN(C(=O)c3ccco3)CC2)cc1 | 60 | 64*[fluorescence artefact?] | 29 | 6
CCOc1ccccc1-c1nc(-c2cc3ccccc3nc2OC)no1 | 165 | 10 | 67* | 0
Cc1cc(C)n2nc(SC3CCCCN(C(=O)c4ccc(F)cc4)C3=O)nc2n1 (stereo not given) | 108 | 3 | 5 | 19*
COc1ccccc1-c1nc(-c2ccncc2)no1 | 118 | 7 | -3 | -7
CCCn1c(SCC(=O)Nc2sc(C)c(C)c2C(=O)OC)nc2c1c(=O)n(C)c(=O)n2C | 246* | 51* | 47 | /
CCNc1nnc(-c2ccccc2OC)s1 | 73 | 6 | 73*[fluorescence artefact?] | -8
Cc1ccccc1-n1c(SC(C)C(=O)N2CCN(C)CC2)nc2ccccc2c1=O (stereo not given) | / | / | / | 3
COc1ccc(NC(=O)COC(=O)c2cc(OC)c(OC)cc2NC(=O)c2ccco2)cc1OC | / | / | / | 3
CCOC(=O)N1CCC(n2c(SCC(=O)N3CCCC3)nc3ccccc3c2=O)CC1 | / | / | / | 0
Fc1c(F)c(C(F)(F)F)c(F)c(F)c1N/N=C\c1cccs1 | 110 | -2 | 6 | 5
CCC(C)C(NC(=O)c1ccccc1NC(=O)c1ccc(OC)cc1)C(=O)NCc1ccco1 (stereo not given) | 65 | 67*[fluorescence artefact?] | 40 | 3
O=C(c1ccc(Cl)c(F)c1F)N1CCCC1 | 117 | -8 | -15 | 2
O=C(COc1ccc2c(c1)OCO2)Nc1ccc2c(c1)oc1ccccc12 | 50 | 51*[fluorescence artefact?] | 25 | 0
Cc1ccc(/C=c2/sc3nnc(-c4ccccc4Cl)n3c2=O)o1 | 42 | 58*[fluorescence artefact?] | 44 | 2
Fc1ccccc1Cc1nnc2n1N=C(c1ccc(Cl)cc1)CS2 | 112 | -5 | 7 | 1
COC(=O)c1cc2sc(Cl)cc2n1CC(=O)NCCC(C)C | 226*[fluorescence artefact?] | -4 | 0 | -1
Cc1nc(SCC(O)CCl)c([N+](=O)[O-])[nH]1 (stereo not given) | 93 | -5 | -11 | 0
CCOC(=O)C1=C(C)S/C(=C\N(C)C)C1=O | 34 | 54* | 73*[fluorescence artefact?] | -2
Cc1cc2nnc(SC3CCCCN(C(=O)c4ccc(F)cc4)C3=O)n2c2ccccc12 (stereo not given) | 106 | 0 | 3 | 4
COc1cccc(-n2c(SCC(=O)N3CCCC3)nc3c([nH]c4ccccc43)c2=O)c1 | 285*[fluorescence artefact?] | 40 | 45 | -2
O=C(CCn1c(=S)[nH]c2cc3c(cc2c1=O)OCO3)N1CCc2ccccc2C1 | 104 | 6 | 15 | 5
CCOc1ccccc1C1C(C#N)=C(N)Nc2onc(-c3ccccc3)c21 (stereo not given) | 378* | -4 | 1 | 2
CCOC(=O)CSc1cccc2cccnc12 | 237*[fluorescence artefact?] | -10 | -5 | -2
CCOC(=O)CSc1nc(N)c(C#N)c(-c2ccc(OC)cc2)c1C#N | 258*[fluorescence artefact?] | 14 | 35 | 2
CC(/C=C/c1ccccc1)NC(N)=O (stereo not given) | 84 | 3 | 5 | -4
Cc1cccc(N2CCN(C(=O)c3cccc(N4C(=O)C5CC=CC(C)C5C4=O)c3)CC2)c1C (stereo not given) | 92 | 2 | -8 | -3
CN1/C(=C\C(=O)COC(=O)Cn2nnc(-c3ccccc3)n2)C(C)(C)c2ccccc21 | 292* | -3 | -3 | -10
Clc1ccc(/C=N/Nc2nc(Cl)nc3ccccc23)cc1 | / | / | / | -5
O=C(CSc1nnc(-c2cccc(Cl)c2)o1)Nc1ccc2c(c1)OCCO2 | 145 | 54*[fluorescence artefact?] | 22 | -3

Bioassay records deposited in PubChem by several laboratories.
